# In PubChem BioAssay:
# Results filed as inconclusive are left out. Calls of active or inactive are those of the source.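 The calls were made as follows, unless noted: active = viability at or below 10% of carrier control in both of two separate runs; inconclusive = viability at or below 10% in only one of the two runs; inactive = the rest.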
# How the values were obtained:
# [1] = Her2 expression decrease, cell viability multiplex – SKBR3 breast tumor cells, AlphaScreen, ATP viability, primary screen (AID 461;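 active = Her2 level under about 52% in both replicate screens, with viability over 70% of control, limit read from the data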;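 as to Her2 level: lower value means less Her2 protein in the cells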;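 as to viability: percent of carrier control wells set as 100% viability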); details: SKBR3 Her2 protein level, 18-24 h, measured here: SKBR3 viability, ATP luminescence, at 10 µM
# [2] = target: Receptor tyrosine-protein kinase erbB-2 (Homo sapiens) (UniProt P04626); assay: as above; details: 18-24 h, at 10 µM, stronger effect = lower value
# [3] = reduced viability of SK-BR-3 breast cancer cells – cell-based, 24 h, human, pilot screen (AID 572); details: SK-BR-3 viability, CellTiter-Glo luminescence, at 10 µM, stronger effect = lower value;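 also: compound exposure lasted between 18 and 24 h rather than exactly 24 h; 100% = carrier-treated control wells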
# [4] = HUVEC growth inhibition – cell-based, human, primary screen (AID 575;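 active = viability at or below 30% in both replicate assays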;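 also: 100% = median of untreated cell wells with 0.1% DMSO on each plate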); details: HUVEC proliferation, CellTiter-Glo luminescence, 72 h; at 10 µM; stronger effect = lower value
# [5] = H69AR cell proliferation blockers – human, duplicate replicates, primary screen (AID 580;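 active = viability at or under a set limit in both replicates, limit being median viability minus 3 SD, cut at about 48% in these data, passing the limit was not always enough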;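 also: 100% = mean luminescence of untreated wells and 0% = no signal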); details: H69AR lung tumor cells viability, ATP luminescence, 72 h; at 10 µM; stronger effect = lower value
# [6] = MRP1 drug-resistance reversers in H69AR cells – cell-based, doxorubicin co-treatment, pilot screen (AID 601;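 active = viability loss from added drug above about 55%, and viability with drug at most 40%, in both replicates, limit read from the data, passing the limit was not always enough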); details: CellTiter-Glo, 72 h, at 10 µM; for differential viability (reversal): stronger effect = higher value
# [7] = yeast transport mutant growth inhibition pilot in 384-well plates, post-Golgi transport modulator project (AID 636; in the data active = inhibition above about 31%); details: absorbance 615 nm, about 18 h, stronger effect = higher value
# [8] = growth suppression of yeast trafficking mutant, preliminary HTS, modulators of trafficking downstream of Golgi apparatus project, 1536-format plate, OD 615 nm (AID 637; in the data active = inhibition above about 30%); details: yeast transport mutant growth, absorbance 615 nm, 18 h; stronger effect = higher value
# [9] = S. cerevisiae growth inhibition in permissive medium (OD615), pilot counter-assay for S. cerevisiae lifespan shortening project, permissive growth control (AID 705;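 active = growth inhibition above 25% in both replicates, a cutoff set 3 SD above the mean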); details: OD615, 24 h, at 10 µM, stronger effect = higher value
# [10] = S. cerevisiae growth inhibition in restrictive medium, OD615, pilot screen, restrictive growth control, yeast lifespan reduction project (AID 706;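 active = growth inhibition above a set limit, 3 SD over mean compound inhibition, in both replicates, cut at about 43% in these data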;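 also: modified DeaD lifespan yeast strain shifted to restrictive glucose medium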); details: OD615, 48 h, at 10 µM, stronger effect = higher value
# [11] = doxorubicin toxicity protection in MRP-1 cells – H69AR cells, CellTiter-Glo, duplicate, MRP-1 activator project, pilot screen (AID 807;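 active = viability increase at or above a cutoff of the median across tested compounds plus 3 SD, cut at about 8.5% in these data, passing the limit was not always enough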;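 also: compound pretreatment 18-22 h then 72 h combined with doxorubicin; 0% = doxorubicin alone and 100% = vehicle without doxorubicin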); details: H69AR viability with doxorubicin, CellTiter-Glo luminescence; at 10 µM; stronger effect = higher value
# [12] = viability of HCT116 without oncogenic beta-catenin – human colon tumor cells, pilot screen (AID 823;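 active = cell viability at or below a set limit in both duplicate runs, the limit being the all-compound median minus 4 SD, cut at about 23% in these data, passing the limit was not always enough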;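 also: 0% = wells killed by 20 µM Hyamine and 100% = untreated DMSO cell wells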); details: HCT116 beta-catenin knockout viability, CellTiter-Glo, 60 h; at 10 µM; stronger effect = lower value
# [13] = viability of PTEN-null HCT116 cells – cell-based, HCT116 clonal line, CellTiter-Glo, pilot screen (AID 824;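 active = viability at or below 27.92% in each of two runs, the all-compound median minus 4 SD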;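 also: 0% = 20 µM Hyamine control and 100% = vehicle cell control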); details: HCT116 PTEN-deleted viability, 60 h, at 10 µM, stronger effect = lower value
# [14] = RAM pathway blockade in budding yeast – dse1pr::URA3 reporter, 5-FOA selection, pilot screen (AID 869;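 active = inhibition over a set limit, the all-compound mean plus 3 SD, in both replicate runs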;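 also: 0% = DMSO wells with no growth and 100% = 10 µM 1-NA-PP1 with full growth; RAM network block rescues cells from 5-FOA so hits raise OD615 growth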); details: S. cerevisiae dse1pr::URA3 5-FOA growth, OD615, 2 d; at 10 µM; stronger effect = higher value; strain carries analog-sensitive mutant Cbk1 kinase
# [15] = RAM signaling pathway blockade in yeast – S. cerevisiae, Pdr1DBD-CYC8 efflux-inhibited sensitized strain, primary screen (AID 1298;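 active = RAM network inhibition above 8.4% in each of two replicates, 3 SD over the compound average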;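 also: 0% = DMSO untreated cells without growth and 100% = 10 µM 1-NA-PP1 full growth; higher means more yeast growth rescued from 5-FOA killing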); details: S. cerevisiae cbk1-as DSE1-URA3 strain, 5-FOA growth OD615, 2 d; at 50 µM; stronger effect = higher value
# [16] = H69AR cells + 2 uM doxorubicin, measured here: viability with 2 uM doxorubicin, stronger effect = lower value
# [17] = H69AR cells, compound alone cytotoxicity
# Chain of Receptor tyrosine-protein kinase erbB-2 (Homo sapiens) (P04626 whole entry, looked up): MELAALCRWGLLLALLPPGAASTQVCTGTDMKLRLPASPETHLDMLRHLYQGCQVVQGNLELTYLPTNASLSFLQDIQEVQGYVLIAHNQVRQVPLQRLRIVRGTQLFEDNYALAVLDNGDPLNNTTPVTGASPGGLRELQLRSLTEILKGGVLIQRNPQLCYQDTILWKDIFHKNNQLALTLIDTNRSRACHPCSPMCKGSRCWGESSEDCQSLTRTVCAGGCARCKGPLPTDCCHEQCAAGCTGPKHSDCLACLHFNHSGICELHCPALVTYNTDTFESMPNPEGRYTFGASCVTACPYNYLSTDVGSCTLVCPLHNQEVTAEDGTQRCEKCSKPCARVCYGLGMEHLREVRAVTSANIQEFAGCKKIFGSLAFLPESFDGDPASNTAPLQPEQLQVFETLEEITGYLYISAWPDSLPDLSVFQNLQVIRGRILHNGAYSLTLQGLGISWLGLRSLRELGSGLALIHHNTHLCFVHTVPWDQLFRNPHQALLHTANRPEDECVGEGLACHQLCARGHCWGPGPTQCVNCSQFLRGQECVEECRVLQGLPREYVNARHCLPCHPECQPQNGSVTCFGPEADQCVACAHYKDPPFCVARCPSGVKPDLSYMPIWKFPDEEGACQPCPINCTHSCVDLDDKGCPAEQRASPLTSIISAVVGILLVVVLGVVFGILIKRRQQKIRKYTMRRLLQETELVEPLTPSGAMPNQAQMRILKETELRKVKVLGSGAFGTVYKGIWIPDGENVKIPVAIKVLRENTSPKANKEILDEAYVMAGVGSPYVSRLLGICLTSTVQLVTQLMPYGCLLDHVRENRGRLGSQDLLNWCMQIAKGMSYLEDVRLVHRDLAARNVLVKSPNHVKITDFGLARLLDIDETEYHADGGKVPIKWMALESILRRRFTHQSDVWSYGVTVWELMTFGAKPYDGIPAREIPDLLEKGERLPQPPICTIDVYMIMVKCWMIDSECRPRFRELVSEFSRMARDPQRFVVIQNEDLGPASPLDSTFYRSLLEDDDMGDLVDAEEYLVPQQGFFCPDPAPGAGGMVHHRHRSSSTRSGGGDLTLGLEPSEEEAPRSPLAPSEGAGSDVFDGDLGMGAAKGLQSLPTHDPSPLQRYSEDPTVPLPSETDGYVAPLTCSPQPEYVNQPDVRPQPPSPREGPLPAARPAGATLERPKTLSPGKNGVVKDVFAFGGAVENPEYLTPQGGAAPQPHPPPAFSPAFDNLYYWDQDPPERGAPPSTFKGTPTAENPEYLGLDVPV
Compound,viability [1] [%],Her2 level [2],viability [3],viability [4],viability [5],differential viability (reversal) ([6]; H69AR cells + 2 uM doxorubicin),"viability [6, 16] [%]","viability [6, 17] [%]",inhibition [7],inhibition [8],growth inhibition [9],growth inhibition [10],viability increase [11],viability [12],viability [13],inhibition [14],RAM network inhibition [15]
CSc1cccc(NS(=O)(=O)c2ccccc2)c1,78.5,88% (inactive),78.5% (inactive),107% (inactive),88.7% (inactive),1.02% (inactive),87.7,88.7,-0.9% (inactive),-5.33% (inactive),-0.535% (inactive),3.39% (inactive),0.44% (inactive),92.1% (inactive),95% (inactive),0.96% (inactive),0.21% (inactive)
CCn1cc(C(=O)NCCC2=CCCCC2)c(=O)c2cc(S(=O)(=O)N(C)C)ccc21,82.5,98.5% (inactive),82.5% (inactive),70.4% (inactive),71.7% (inactive),9.64% (inactive),62.1,71.7,-4.67% (inactive),-3.61% (inactive),-14.2% (inactive),-29.6% (inactive),-4.4% (inactive),86.4% (inactive),72.6% (inactive),1.37% (inactive),1.83% (inactive)
COc1cccc(NC(=O)C2CCCN(S(=O)(=O)c3cccc4cccnc34)C2)c1 (stereo not given),106,102% (inactive),106% (inactive),77.8% (inactive),82.7% (inactive),-6.64% (inactive),89.3,82.7,-5.73% (inactive),-5.5% (inactive),-12.6% (inactive),-6.68% (inactive),-1.5% (inactive),72.4% (inactive),70.6% (inactive),1.77% (inactive),3.85% (inactive)
CCN1C(=O)c2ccccc2S(=O)c2ccc(C(=O)NC3CC3)cc21 (stereo not given),100,93.5% (inactive),100% (inactive),105% (inactive),105% (inactive),16% (inactive),88.7,105,-2.8% (inactive),3.77% (inactive),4.88% (inactive),1.4% (inactive),-2.52% (inactive),97.6% (inactive),95.3% (inactive),0.16% (inactive),1.98% (inactive)
CCc1ccc(N2CC34C=CC(O3)C(C(=O)OC)C4C2=O)cc1 (stereo not given),102,104% (inactive),102% (inactive),96.7% (inactive),94.2% (inactive),12% (inactive),82.2,94.2,-2.8% (inactive),-1.17% (inactive),-6.25% (inactive),3.24% (inactive),0.55% (inactive),102% (inactive),99.7% (inactive),0.255% (inactive),0.11% (inactive)
CC1=C(C(=O)Nc2ccc(F)cc2)C(c2cccc(C)c2)n2nc(CCCO)nc2N1 (stereo not given),87.5,91.5% (inactive),87.5% (inactive),79% (inactive),94% (inactive),1.5% (inactive),92.5,94,-3.73% (inactive),-2.83% (inactive),-1.56% (inactive),-3% (inactive),-0.66% (inactive),98.2% (inactive),100% (inactive),-0.19% (inactive),1.3% (inactive)
O=C1CCCc2c1cc(C(=O)NCCCN1CCOCC1)c(=O)n2-c1ccc(Cl)cc1,97,95.5% (inactive),97% (inactive),89.9% (inactive),93.1% (inactive),10.6% (inactive),82.5,93.1,-5.07% (inactive),0.83% (inactive),-14.6% (inactive),-19.1% (inactive),-2.29% (inactive),100% (inactive),104% (inactive),1.44% (inactive),2% (inactive)
CCn1c(-c2cc(Br)ccc2O)n[nH]c1=S,99,88.5% (inactive),99% (inactive),107% (inactive),98% (inactive),0.39% (inactive),97.6,98,-4.59% (inactive),3.02% (inactive),-10% (inactive),-14.2% (inactive),-1.24% (inactive),98.9% (inactive),96.8% (inactive),1.45% (inactive),0.78% (inactive)
CCOC(=O)CN1CC23C=CC(O2)C(C(=O)Nc2ccc(OCC)cc2)C3C1=O (stereo not given),100,96% (inactive),100% (inactive),102% (inactive),96.4% (inactive),7.16% (inactive),89.2,96.4,-4.53% (inactive),0.49% (inactive),17% (inactive),13.4% (inactive),-0.57% (inactive),112% (inactive),105% (inactive),2.22% (inactive),0.21% (inactive)
O=C1C2C3C=CC(C3)C2C(=O)N1c1cccc(N2C(=O)C3C4C=CC(C4)C3C2=O)n1 (stereo not given),91,100% (inactive),91% (inactive),109% (inactive),93.4% (inactive),-4.17% (inactive),97.6,93.4,-4.73% (inactive),4.75% (inactive),-12% (inactive),-11.8% (inactive),-0.89% (inactive),104% (inactive),104% (inactive),3.84% (inactive),5.46% (inactive)
